This is one part of a sample in which hits are shown more often than they occur.
ALOX12 inh – ALOX12 (human) lipoxygenase inhibition. 1.1% of 580,000 active. Potency, µM (top dose mostly 108 µM), inactives show at the highest dose activity change, negative = inhibition, usual class: inhibitors. P18054. AID 1671190. purified 12hLO, xylenol orange hydroperoxide absorbance; further: potency means the concentration at half of the fitted maximal effect
Target sequence (P18054 whole entry, looked up): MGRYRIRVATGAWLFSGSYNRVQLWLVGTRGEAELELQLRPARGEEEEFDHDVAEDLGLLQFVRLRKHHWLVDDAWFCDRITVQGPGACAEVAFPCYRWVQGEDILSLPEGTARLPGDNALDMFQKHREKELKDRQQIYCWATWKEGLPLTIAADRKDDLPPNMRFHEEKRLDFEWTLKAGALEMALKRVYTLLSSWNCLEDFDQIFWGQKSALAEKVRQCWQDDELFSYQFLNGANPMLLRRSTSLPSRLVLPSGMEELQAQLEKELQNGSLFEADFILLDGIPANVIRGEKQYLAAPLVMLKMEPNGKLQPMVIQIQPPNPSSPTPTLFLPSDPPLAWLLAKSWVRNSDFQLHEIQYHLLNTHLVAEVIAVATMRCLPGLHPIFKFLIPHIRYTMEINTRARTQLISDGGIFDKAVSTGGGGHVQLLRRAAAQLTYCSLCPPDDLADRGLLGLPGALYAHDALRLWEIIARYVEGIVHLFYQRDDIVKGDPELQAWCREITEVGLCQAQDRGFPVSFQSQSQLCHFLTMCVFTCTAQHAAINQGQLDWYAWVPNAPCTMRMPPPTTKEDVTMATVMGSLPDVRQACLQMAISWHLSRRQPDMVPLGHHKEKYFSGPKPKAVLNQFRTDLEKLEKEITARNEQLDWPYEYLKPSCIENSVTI
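Hydroperoxide product was detected by ferrous iron/xylenol orange as the 573 to 405 nm absorbance ratio. Arachidonic acid at 40 uM (final) was turned over for 30 min at room temperature by 150 nM human 12hLO, pH 7.0 Hepes buffer, after 15 min compound preincubation.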
HT1080-NT tox – kills 2HG-producing HT-1080-NT fibrosarcoma cells. AID 686970. HT-1080-NT fibrosarcoma viability, CellTiter-Glo ATP luminescence, 48 h. 1.6% of 360,000 active. Potency, µM (highest dose often 46.1 µM), without a hit: at the highest dose activity, negative = less viability, actives largely listed as cytotoxic;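 further: NT is the 2HG producing partner of a matched IDH1 knockdown line; potency means the concentration at half of the fitted maximal effect; 0% = DMSO-treated cells and -100% = media-only wells without cells; nearly all actives have a fitted effect of over 55% in size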
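HT-1080-NT; 750 cells/well; 5% FBS RPMI; 48 h compound, 37 degrees C; CellTiter-Glo luminescence; curve fitting and curve-class assignment.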
HT1080 IDH1KD tx – HT-1080 IDH1 knockdown cell toxicity (counter line) | HT-1080 IDH1 knockdown viability, ATP luminescence, 48 h | Potency, µM (doses to about 46.1 µM), without a hit: top-dose activity, negative = toxicity, most hits filed as cytotoxic | 2% of 360,000 active | AID 686971;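 further: potency means the concentration at half of the fitted maximal effect; 0% = DMSO wells and -100% = cell-free medium wells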
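Assay cells: HT-1080 with IDH1 knockdown, 750 per well, RPMI/5% FBS. Exposure: 48 h at 37 °C following 2 h pre-incubation. Read: CellTiter-Glo luminescence; fitted concentration-response, curve class assigned.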
IL1B secr inh – inflammasome signaling inhibition, IL-1 beta readout; THP-1 LPS/ATP IL-1B secretion, AlphaLISA, 16 h; stronger effect = lower value; activity change, % at 57.5 µM; 4.7% of 360,000 active; AID 743279; in the data active means activity change below about -50%; inconclusive means mostly about -30% to -49%
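Secreted IL-1B measured by AlphaLISA bead assay after 16 h compound exposure of THP-1 cells; compounds (final up to 57.5 uM) added 1 h before LPS (250 ng/mL) and ATP (1.25 mM) stimulation; lower signal means less secretion.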
TDP1 cell noCPT – qHTS for Inhibitors of human tyrosyl-DNA phosphodiesterase 1 (TDP1): qHTS in cells in absence of CPT; DT40 Tdp1-/- hTDP1 cells, no CPT, ATP luminescence, 48 h; Potency, µM (highest dose often 46.2 µM), for inactives: top-dose activity change, negative = growth inhibition, actives largely listed as inhibitors; 15% of 420,000 active; AID 686978, 2013; further: potency means the concentration at half of the fitted maximal effect; nearly all actives have a fitted effect of over 55% in size
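Growth kinetics read by CellTiter-Glo luminescence after ≥48 hr at 37 °C. Cells: DT40 Tdp1-/- stably carrying human TDP1, 400 per well, compound exposure in the absence of CPT (DMSO vehicle).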
DT40 TDP1 CPT – DT40-hTDP1 cell growth loss with CPT | AID 686979 | 12% of 420,000 active | chicken DT40 Tdp1-/-;hTDP1 cells + 20 nM CPT, ATP luminescence, 48 h | Potency, µM (titrated, usually from 46.2 µM), for the others: top-dose activity change, negative = growth inhibition, most hits filed as inhibitors; further: potency means the concentration at half of the fitted maximal effect; nearly all actives have a fitted effect of over 55% in size
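Cell growth measured by CellTiter-Glo luminescence after a minimum 48 h, 37 C compound exposure with 20 nM CPT in Tdp1-knockout DT40 cells stably expressing hTDP1, seeded 400/well; qHTS titration format.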
Active calls of the source: *; ? = inconclusive; . = no result shown; ! = a repeat was not active. Unless noted, the call rests on the fitted dose curve; in most records, active means well fitted curve in the direction sought with a large enough effect; inconclusive means small, poorly fitted or top-dose-only effect, or another doubt; inactive means no such curve, though single readings can be large; an effect the other way counts as inactive or inconclusive. Unless noted, on the % scale 0 is the no-effect control and ±100 the full control effect.

SMILES	ALOX12 inh	HT1080-NT tox	HT1080 IDH1KD tx	IL1B secr inh	TDP1 cell noCPT	DT40 TDP1 CPT
Cc1ccc(NS(=O)(=O)c2c(C)nc3sc(C)c(C)n3c2=O)cc1F	?	.	.	.	15µM*	12µM*
CCCCn1c(SCC(=O)Nc2cc(C(F)(F)F)ccc2Cl)nnc1C(CC)N(C)C (centres undefined)	-3%	-8%	-6%	-9	21µM*	?
CCOC(=O)N1CCN(c2ncnc3nc[nH]c23)CC1	1%	26%	18%	1	?	-24%
O=C1CC(c2ccccc2)Cc2[nH]c(=O)c(-c3nc(-c4cccc(Cl)c4)cs3)cc21 (centres undefined)	-24%	.	.	.	5.2µM*	5.2µM*
CN1[C@@H](CCC(=O)NCc2ccco2)CNC(=O)[C@@H]2[C@H]1CCN2Cc1ccc(C(=O)O)cc1	11%	.	.	.	.	.
O=C(NC1CCCCC1)C1CN(C(=O)c2ccc(C(F)(F)F)cc2)CC12CCOCC2 (centres undefined)	9%	.	.	.	.	.
CCCc1nc(SCC(=O)Nc2nnc(CC)s2)c2c(=O)n(C)c(=O)n(C)c2n1	2%	0%	0%	29	3.3µM*	6.5µM*
CCN1CCN(Cc2nc3c(c(=O)[nH]c(=O)n3C)n2CCCc2ccccc2)CC1	-13%	.	.	.	.	.
CCN1CCN(S(=O)(=O)c2ccc(Cl)c(C(=O)N(CC)Cc3ccccc3)c2)CC1	?	0%	-2%	-5	?	?
Cc1cc(NC(=O)c2cnn3c(C(F)F)cc(-c4ccccc4)nc23)no1	-8%	-3%	6%	-12	9.2µM*	15µM*
Cc1ccc(NC(=O)Nc2ccc3snnc3c2)cc1C	-7%	.	.	.	?	?
Cc1ccccc1C(=O)N1CCN(c2ccc(NC(=O)c3ccc(OC(C)C)cc3)cc2)CC1	-6%	.	.	.	.	.
COc1ccccc1NC(=O)c1ccccc1NC(=O)c1ccccc1C(=O)O	1.8µM*	1%	-6%	-5	-13%	3%
O=C1NC[C@@H](CCCCN2C[C@H](Cc3ccc(O)cc3)N(CC3CCCCC3)C(=O)C2=O)N(Cc2ccccc2)C1=O	-26%	18%	?	-4	-1%	12%
Nc1nccc2c1ncn2C1OC(CO)C(O)C1O (centres undefined)	0%	-5%	-16%	?	5.8µM*	7.3µM*
Cc1ccc(C(=O)NC(=S)NCC2CCCO2)cc1Br (centres undefined)	28µM*	-1%	-3%	10	29µM*	?
CCn1c2ccc(F)cc2c2nnc(NN)nc21	-3%	4%	9%	16	16µM*	?
O=C(CSc1nc2c([nH]c3ccccc32)c(=O)n1-c1ccccc1)Nc1ccc2c(c1)OCO2	-29%	.	.	.	23µM*	?
CCOC(=O)c1cc(C(C)=O)n2ccccc12	-7%	0%	-2%	-12	1%	-3%
COc1ccc(CCC(=O)N(CC#N)C2CC2)cc1	14%	.	.	.	.	.
CC(=O)Nc1ccc(S(=O)(=O)Nc2nc3ccccc3nc2Nc2cccc3ccccc23)cc1	-7%	.	.	.	.	.
CCN(CC)S(=O)(=O)c1ccc2oc(C(=O)NCc3ccccc3OC)c(C)c2c1	-14%	.	.	.	10µM*	7.3µM*
CC(C)C(=O)N1N=C(c2ccc(Cl)cc2)CC1c1ccc2nccnc2c1 (centres undefined)	1%	.	.	.	.	.
CC1CCN(S(=O)(=O)c2ccc(C(=O)OC(C)C(=O)N(C)C3CCCCC3)cc2)CC1 (centres undefined)	-27%	-1%	4%	29	26µM*	?
COc1ccc2cc(C(=O)NCCCN3CCCC3=O)c(C)nc2c1	3%	.	.	.	.	.
SMILES	ALOX12 inh	HT1080-NT tox	HT1080 IDH1KD tx	IL1B secr inh	TDP1 cell noCPT	DT40 TDP1 CPT
c1ccc(COCCCc2nc(C3CCOC3)n[nH]2)cc1 (centres undefined)	27%	.	.	.	.	.
O=C(CCc1ccccc1)N1C[C@@H](CO)[C@H](c2nc(C3CC3)no2)C1	6%	.	.	.	.	.
O=C(NC1CC1)c1cccc(NC(=O)C2CCN(S(=O)(=O)c3ccccc3C(F)(F)F)CC2)c1	-4%	-5%	1%	-8	26µM*	?
Cc1cccc(NC(=O)CSc2nc3nccnc3c(=O)n2CCc2ccccc2)c1	-7%	.	.	.	.	.
COc1ccccc1-c1cc(C(=O)N2CCN(c3ccccc3OC)CC2)no1	8%	?	?	-2	?	18µM*
Cc1nn(-c2ccccc2)c2c1C1(C(=O)N3c4c(cccc41)C(C)CC3(C)C)C(C#N)=C(N)O2 (centres undefined)	7%	?	?	-26	?	?
COCCN(Cc1cn[nH]c1-c1ccc2cc(OC)ccc2c1)C(C)C	31%	-2%	-1%	-9	2%	-2%
CCC/C(C#Cc1ccsc1)=C1/c2ccccc2C(=O)N1c1ccccc1	?	-30%	?	-89*	?	?
COc1ccc2oc(=O)cc(CN3CCN(c4ccc(F)cc4)CC3)c2c1	-2%	.	.	.	23µM*	?
O=C(c1ccc2ccccc2c1)C1CCCN(C(=O)c2noc3c2CCCC3)C1 (centres undefined)	34%	-13%	-13%	-72*	?	?
CCOC(=O)CN1C(=O)C(=O)c2cccc(C)c21	11%	0%	2%	-3	?	?
CCOc1cc(-c2ccc(C)cc2)nc2ccc(C(=O)N3CCCC3)cc12	0%	.	.	.	.	.
COc1ccc2c(c1)c1nnc(SCCN3CCOCC3)nc1n2C	.	-5%	-9%	.	16µM*	?
Cc1cc(C(=O)CSc2nnc(-c3ccco3)o2)c(C)n1-c1ccc2c(c1)OCCO2	16%	-4%	-21%	15	21µM*	?
O=C(c1ccc(F)c(Cl)c1)N1CCC[C@H]1c1nc(-c2ccccc2)no1	0%	.	.	.	.	.
